Assay [1] is described as follows: Primary qHTS for inhibitors of nuclear receptor binding SET domain protein 2 (NSD2) in an RCH-ACV wild type WT cells (2C) (AID 1645877; note: nearly all actives have a fitted effect of over 70% in size; note: potency is the fitted concentration of half-maximal effect; for activity change, negative = cell killing: % is set by controls: 0 for no effect and ±100 for the full control effect). (In qHTS, concentration-response curves come from the screen itself.)
A short description of assay [2]: NCATS anti-infectives library activity on HEK293 viability as a counter-qHTS vs the C. elegans viability qHTS (AID 1745854). For activity change, negative = cytotoxicity: % is set by controls: 0 for no effect and ±100 for the full control effect. Note: potency is the fitted concentration of half-maximal effect. The procedure, abridged: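 CellTiter-Glo luminescence, read on a CCD imager, scored viability of HEK293 cells after 24 hr compound exposure at 37C. Library tested in several concentrations, 1:5 steps, up to 41.7 uM; digitonin served as control.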

Assay [3] has as its target Glutathione peroxidase 1 (Homo sapiens) (UniProt P07203). Put plainly: Primary qHTS Assay for Inhibitors of Recombinant Selenoprotein Glutathione Peroxidase 1 (GPX1) (AID 1845191). For activity, negative = inhibition: % is set by controls: 0 for no effect and ±100 for the full control effect. Note: nearly all actives have a fitted effect of over 65% in size. The essentials:
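GR-coupled readout: NADPH consumption tracked by fluorescence, ex 340/em 450 nm, at t=0 and after 15 min at RT. Final mix 10 nM GPX1, 1 mM GSH, 0.5 mM CHP, 0.5 mM NADPH, 100 nM GR, 0.01% BSA, following 30 min enzyme–compound preincubation.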

The target of assay [4] is Phospholipid hydroperoxide glutathione peroxidase GPX4 (Homo sapiens) (UniProt P36969). Kind of assay: Primary qHTS Assay for Inhibitors of Recombinant Selenoprotein Glutathione Peroxidase 4 (GPX4) (AID 1845192). For activity change, negative = inhibition: % is set by controls: 0 for no effect and ±100 for the full control effect. Note: nearly all actives have a fitted effect of over 65% in size. The procedure, abridged:
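Steps: GPX4 plus compound, 30 min RT; add GR/GSH/NADPH master mix; start with cumene hydroperoxide; read 340/450 nm fluorescence at 0 and 15 min. Finals were 200 nM GPX4, 1 mM GSH, 0.5 mM CHP, 0.5 mM NADPH, 100 nM GR.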

Assay [5] concerns the target Luciferin 4-monooxygenase (Photinus pyralis) (UniProt P08659). Put plainly: Primary firefly luciferase (FLuc) qHTS assay for identification of artifact compounds. (AID 1845220).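 For activity change, negative = inhibition: plate controls were DMSO vehicle for no effect and no enzyme for full effect.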 Note: nearly all actives have a fitted effect of over 60% in size. The essentials: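 Titrated compounds were incubated 15 min at RT, protected from light, with luciferin and ATP at 10 uM; reaction started with 10 nM FLuc, luminescence imaged at 5 min, and concentration-response fitted by Hill equation.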

A short description of assay [6]: Primary fluorescence-based thiol-reactive (MSTI) qHTS assay for identification of artifact compounds. (AID 1845221).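 For activity change, negative = thiol reactive: thiol-reactive compounds lower the probe fluorescence signal.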 Note: nearly all actives have a fitted effect of over 65% in size. Note: potency is the fitted concentration of half-maximal effect. The procedure, abridged:
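qHTS titration of compound; 4 uM MSTI, PBS pH 7.4, 2% DMSO; 1 h RT, dark; fluorescence 525/598 nm; normalized to Acetyl-MSTI and MSTI; 4-parameter Hill fit.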

For assay [7], the system named is Nanoluciferase (engineered Oplophorus gracilirostris luciferase). Put plainly: Primary Nanoluciferase (NLuc) qHTS assay for identification of artifact compounds. (AID 1845222).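 Note: NLuc secreted into diluted conditioned medium of S16 cells; 0% = DMSO and -100% = no enzyme.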 The procedure, abridged:
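qHTS format, against NLuc in S16 cell-conditioned medium. Nano-Glo substrate 1:100 was added after 15 min at room temperature. Luminescence was taken after a further 5 min.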

Assay [8] can be described thus: Primary redox qHTS assay for identification of artifact compounds. (AID 1845223).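 Note: 0% = DMSO and 100% = reference compound.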 The essentials:
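Redox-cycling detection via DTT (250 uM final) oxidation coupled to Amplex Red (25 uM)/HRP (250 mU/mL) in HBSS. 15 min preincubation plus 30 min after DTT, room temperature. Ex/Em 525/598 nm; 4-parameter Hill fit against DMSO and 10 uM DA3003.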

The target of assay [9] is Catechol O-methyltransferase (Homo sapiens) (UniProt P21964). Kind of assay: Confirmatory Screen for Target Class Profiling of Small Molecule Inhibitors of Methyltransferases (AID 1745852; calls by dose curve; note: potency is the fitted concentration of half-maximal effect). Particulars: MTase-Glo luminescence, SAH detection, recombinant enzyme; measured here: COMT max response; stronger effect = lower value.
The target of assay [10] is Guanidinoacetate N-methyltransferase (Homo sapiens) (UniProt Q14353). The assay is described as above. The note with it: activity change, negative = inhibition: at 57.3 µM (top of the series) unless noted.
Assay [11] deals with Nicotinamide N-methyltransferase (Homo sapiens) (UniProt P40261). The description is as above. Particulars: MTase-Glo luminescence, SAH detection, recombinant enzyme; measured here: NNMT max response; stronger effect = lower value.
In assay [12] the target is Phenylethanolamine N-methyltransferase (Homo sapiens) (UniProt P11086). The assay is described as above. Particulars: MTase-Glo luminescence, SAH detection, recombinant enzyme; measured here: PNMT max response; stronger effect = lower value.
A short description of assay [13]: Viability counterscreen for antagonist of constitutive androstane receptor (CAR) against the NCATS DSHEA and TCM libraries (AID 1794837).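 Note: compound exposure lasted 24 h before viability reading; 0% is about no effect.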 The procedure, abridged: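 Counterscreen performed in a 1536-well qHTS format using HepG2-CYP2B6-hCAR cells; samples titrated in the presence of 48 uM CITCO, with viability measured fluorometrically (405/540 nm) after 24 h.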
(The purpose of a counterscreen is to sort out artefacts and off-target activity.)

A short description of assay [14]: Viability counterscreen for agonist of constitutive androstane receptor (CAR) against the NCATS DSHEA and TCM libraries (AID 1794838).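 Note: cells exposed to compound for 24 h; 0% is about no effect.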 The procedure, abridged:
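Multiplexed counterscreen: after 24 h compound exposure with 0.75 uM PK11195, HepG2-CYP2B6-hCAR viability was quantified fluorimetrically (CellTiter-Fluor, 405/540 nm) prior to the ONE-Glo luciferase read.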

In assay [15] the target is Nuclear receptor subfamily 1 group I member 3 (Homo sapiens) (UniProt Q14994). Kind of assay: Primary qHTS for agonist of constitutive androstane receptor (CAR) against the NCATS DSHEA and TCM libraries (AID 1794839).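 Note: HepG2 cells expressing human CAR with a CYP2B6 reporter plus PK11195 antagonist; luciferase reporter luminescence read with ONE-Glo; 0% is about no effect.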 The procedure, abridged:
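Concentration–response screen in HepG2-CYP2B6-hCAR cells under 0.75 µM PK11195; 24 h exposure; luminescent reporter signal with multiplexed fluorescent viability.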

Assay [16] is described as follows: HepG2 viability counterscreen (readout 2: ATP content) against the NCATS DSHEA and TCM libraries (AID 1794840).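 Note: HepG2 cells exposed to substances for about 24 h; 0% is about no effect.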 The essentials:
(§1)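 After HepG2 cells attach for ~4 h, substances are added and incubated ~24 h at 37C, 5% CO2. GF-AFC fluorescence then CellTiter-Glo luminescence give protease and ATP readouts.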

Assay [17] in a line: HepG2 viability counterscreen (readout 1: protease activity) against the NCATS DSHEA and TCM libraries (AID 1794841).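 Note: cells exposed to compounds for about 24 h before the protease read; 0% is about no effect.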 The essentials: as §1
Assay [18] has as its target Cytochrome P450 3A4 (Homo sapiens) (UniProt P08684). Put plainly: qHTS for inhibitors of CYP3A4 against the NCATS DSHEA and TCM libraries (AID 1919971).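 Note: % is set by controls: 0 for no effect and ±100 for the full control effect; inhibition lowers luminescence from luciferin made by CYP3A4.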 The essentials:
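Substances were tested against enzyme with a pro-luciferin substrate; minus-enzyme wells served as background. After NADPH-initiated oxidation (30-45 min, RT), light was generated with P450-Glo reagent.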

A short description of assay [19]: NCATS anti-infectives library activity on the primary C. elegans qHTS viability assay (AID 1745855; calls by dose curve). The essentials: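 Titration-based screen in worms: eggs hatched overnight in M9, L1 larvae fed TOP10 capsules in S medium with compound, incubated 21 °C for 7 days; fluorescent objects gated by size and intensity at days 0, 3 and 7.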

Results filed as inconclusive are left out. The source made the active and inactive calls. Unless noted, calls come from the whole dose curve; as a rule, active = well fitted curve in the direction sought with a large enough effect; inconclusive = small, poorly fitted or top-dose-only effect, or another doubt; inactive = no such curve, though single readings can be large; an effect the other way counts as inactive or inconclusive.

Chain of Glutathione peroxidase 1 (Homo sapiens) (P07203 whole entry, looked up): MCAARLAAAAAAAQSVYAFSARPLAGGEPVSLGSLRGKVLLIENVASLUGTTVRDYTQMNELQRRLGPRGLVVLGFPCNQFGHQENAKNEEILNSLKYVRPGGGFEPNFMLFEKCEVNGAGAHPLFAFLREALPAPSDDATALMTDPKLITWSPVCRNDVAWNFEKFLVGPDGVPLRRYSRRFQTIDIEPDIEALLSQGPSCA
Chain of Phospholipid hydroperoxide glutathione peroxidase GPX4 (Homo sapiens) (P36969 whole entry, looked up): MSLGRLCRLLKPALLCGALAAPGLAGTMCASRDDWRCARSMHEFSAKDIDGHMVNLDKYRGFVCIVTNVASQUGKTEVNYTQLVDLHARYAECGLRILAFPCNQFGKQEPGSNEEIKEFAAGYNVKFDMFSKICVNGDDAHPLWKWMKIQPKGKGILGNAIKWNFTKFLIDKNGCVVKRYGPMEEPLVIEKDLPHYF
Chain of Catechol O-methyltransferase (Homo sapiens) (P21964 whole entry, looked up): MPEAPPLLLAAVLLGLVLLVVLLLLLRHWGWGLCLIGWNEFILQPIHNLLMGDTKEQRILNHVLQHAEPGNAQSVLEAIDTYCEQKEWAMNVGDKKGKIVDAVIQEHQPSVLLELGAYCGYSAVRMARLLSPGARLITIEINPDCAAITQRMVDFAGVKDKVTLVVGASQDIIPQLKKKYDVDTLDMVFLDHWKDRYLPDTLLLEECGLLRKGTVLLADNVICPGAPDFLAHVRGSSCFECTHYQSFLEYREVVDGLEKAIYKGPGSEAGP
Chain of Phenylethanolamine N-methyltransferase (Homo sapiens) (P11086 whole entry, looked up): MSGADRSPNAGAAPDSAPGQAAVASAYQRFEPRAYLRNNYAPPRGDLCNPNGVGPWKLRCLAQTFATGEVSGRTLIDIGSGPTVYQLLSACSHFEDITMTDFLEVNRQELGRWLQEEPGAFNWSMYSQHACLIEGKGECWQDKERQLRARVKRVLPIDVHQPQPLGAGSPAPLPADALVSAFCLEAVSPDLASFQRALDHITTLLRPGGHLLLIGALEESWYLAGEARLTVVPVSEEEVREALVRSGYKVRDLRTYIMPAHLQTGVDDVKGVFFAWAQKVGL
Chain of Nicotinamide N-methyltransferase (Homo sapiens) (P40261 whole entry, looked up): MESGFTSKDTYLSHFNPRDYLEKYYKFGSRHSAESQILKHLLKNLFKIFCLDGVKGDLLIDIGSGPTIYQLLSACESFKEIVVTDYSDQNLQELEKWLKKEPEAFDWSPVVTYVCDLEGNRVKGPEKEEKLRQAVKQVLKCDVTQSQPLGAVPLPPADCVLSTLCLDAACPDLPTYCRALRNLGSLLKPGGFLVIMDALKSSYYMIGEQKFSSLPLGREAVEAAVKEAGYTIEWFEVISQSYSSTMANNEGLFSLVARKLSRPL
Chain of Nuclear receptor subfamily 1 group I member 3 (Homo sapiens) (Q14994 whole entry, looked up): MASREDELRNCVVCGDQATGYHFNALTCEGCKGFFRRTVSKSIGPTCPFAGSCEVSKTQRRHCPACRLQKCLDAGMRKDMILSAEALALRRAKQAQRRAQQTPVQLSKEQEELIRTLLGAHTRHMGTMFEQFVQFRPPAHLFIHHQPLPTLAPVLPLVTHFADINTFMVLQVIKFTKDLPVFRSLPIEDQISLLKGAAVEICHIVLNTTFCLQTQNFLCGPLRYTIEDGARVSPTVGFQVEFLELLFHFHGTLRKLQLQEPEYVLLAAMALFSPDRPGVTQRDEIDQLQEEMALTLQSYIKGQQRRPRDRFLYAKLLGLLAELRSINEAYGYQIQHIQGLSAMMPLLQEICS
Chain of Cytochrome P450 3A4 (Homo sapiens) (P08684 whole entry, looked up): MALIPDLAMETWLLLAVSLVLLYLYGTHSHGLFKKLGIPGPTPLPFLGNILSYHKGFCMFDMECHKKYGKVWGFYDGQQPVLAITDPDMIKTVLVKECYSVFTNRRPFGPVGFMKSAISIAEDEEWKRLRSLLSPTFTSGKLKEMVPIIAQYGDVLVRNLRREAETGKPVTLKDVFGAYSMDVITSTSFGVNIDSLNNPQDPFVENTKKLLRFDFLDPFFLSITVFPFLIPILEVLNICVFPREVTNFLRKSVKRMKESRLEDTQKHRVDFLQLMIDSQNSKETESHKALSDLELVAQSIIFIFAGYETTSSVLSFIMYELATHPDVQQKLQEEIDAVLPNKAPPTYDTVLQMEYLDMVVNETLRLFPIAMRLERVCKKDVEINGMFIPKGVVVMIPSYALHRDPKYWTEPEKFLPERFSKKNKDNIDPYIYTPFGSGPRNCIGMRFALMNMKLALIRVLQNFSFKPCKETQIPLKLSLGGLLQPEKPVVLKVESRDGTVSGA

For `C[C@@]1(O)[C@H](O)[C@@H](CO)O[C@H]1n1ccc(N)nc1=O`, the Potency in assay [1] was 23 µM (active). Also, the Potency result in assay [2], in [3], in assay [4], in assay [5], in [6] and in assay [7] was “inactive” throughout. In addition, the Potency result in [8] was “inactive”.
`COc1cc(N2CCOCC2)ccc1Nc1ncc(Cl)c(Nc2ccccc2NS(C)(=O)=O)n1`: the Potency in assay [1] is 1.83 µM (active); in [6], 1.34 µM (active). Further, the Potency result in assay [3], in assay [4], in assay [5] and in assay [7] was “inactive” throughout.
Turning to `COc1cc2nc(N3CCC(N4CCCCC4)CC3)nc(NC3CCCCCC3)c2cc1OC`, the Potency in assay [1] is 2.3 µM (active); in [10] it was 42.9 µM (active). In addition, the activity in assay [9] is -39.3%; in assay [11] it was -54.7%; in assay [12], -35.6%. Further, the Potency result in [5], in assay [6], in assay [7] and in assay [8] was “inactive” in each case.
In the case of `Cc1cc(OCc2nnc(SC3CCCC3)n2-c2cccnc2)ccc1-c1ccc(S(C)(=O)=O)cc1`, the results for the Potency in [1] and in assay [2] were 1.45 µM (active) and 11.2 µM (active), respectively. Besides, the Potency result in assay [3], in [4], in assay [5], in [6], in assay [7] and in assay [8] was “inactive” in each case.
As to `COc1cccc(C(=O)N2CCN(C(=O)COc3cccc(C)c3)CC2)c1OC`, the Potency entry in assay [1], in assay [3], in assay [4], in [5], in assay [6] and in assay [7] was “inactive” throughout.
As for `Cc1cc(C)cc(C(=O)NOCCCCCC(=O)NO)c1`, the Potency in assay [1] was 0.409 µM (active). For the same compound, the Potency entry in [2], in assay [3], in assay [4], in [5], in assay [7] and in [8] was “inactive” in each case.
For the compound `Cc1ccc(NC(=O)C(=O)NC2CC(C)(C)NC(C)(C)C2)cc1`, the Potency result in assay [1], in assay [2], in assay [3], in assay [4], in [5] and in [6] was “inactive” in each case. The Potency entry in assay [7] and in assay [8] was “inactive” each time.
Take `COc1c2c(cc3c1-c1c(cc4c(c1OC)OCO4)CC(C)C(C)C3)OCO2` (configuration not stated): the Potency result in assay [1], in [2], in assay [3], in assay [4], in assay [5] and in assay [6] was “inactive” each time. The Potency entry in [7] and in assay [8] was “inactive” in each case.
As for `COc1ccc(C(=O)C2CCN(CC(=O)N(Cc3nc4c(c(=O)[nH]3)COCC4)CC3CC3)CC2)cc1`, the Potency result in assay [1], in assay [2], in assay [4], in [6], in [7] and in [8] was “inactive” each time.
`CC(C)=CCC[C@](C)(O[C@@H]1O[C@H](CO[C@@H]2O[C@H](CO)[C@@H](O)[C@H](O)[C@H]2O)[C@@H](O)[C@H](O)[C@H]1O)C1CC[C@]2(C)[C@@H]1[C@H](O)CC1[C@@]3(C)CC[C@H](O[C@@H]4O[C@H](CO)[C@@H](O)[C@H](O)[C@H]4O[C@@H]4O[C@H](CO)[C@@H](O)[C@H](O)[C@H]4O)C(C)(C)[C@@H]3CC[C@]12C` (some centres not stated): in [1], the activity change, negative = cell killing is -25.5% [at 9.23 µM] (inactive). Further, the outcome in assay [13], in assay [15], in [16], in assay [17] and in assay [18] was “inactive” each time. For the same compound, the activity change, negative = cytotoxicity in [14] was 3.8% [at 8.32 µM] (inactive). Moreover, the Potency entry in assay [4] was “inactive”. In assay [5], the activity change, negative = inhibition was -9.29% [at 11.6 µM] (inactive). Moreover, the activity change, negative = thiol reactive in assay [6] is 44.5% [at 11.5 µM] (inactive). Further, the activity, negative = inhibition in [7] was 0.108% [at 11.6 µM] (inactive). In addition, the redox activity (% of DA3003) in assay [8] is 5.05% [at 11.5 µM] (inactive).
Consider `C[C@H](NC(=O)CCc1nc2ccccc2c(=O)[nH]1)c1ccccc1`, for which the Potency entry in [1], in [2], in [19], in [3], in assay [4] and in assay [5] was “inactive” each time. Also, the Potency entry in [6] was “inactive”.
Turning to `CC(C)=CC/C=C(\C)[C@H]1CC[C@]2(C)[C@@H]1[C@H](O)C[C@@H]1[C@@]3(C)CC[C@H](O)C(C)(C)[C@@H]3[C@@H](O[C@@H]3O[C@H](CO)[C@@H](O)[C@H](O)[C@H]3O)C[C@]12C`, the Potency entry in assay [1], in [3], in [4], in [5], in assay [6] and in assay [7] was “inactive” throughout.
`Cc1cc(=O)oc2c(C=O)c(O)ccc12`: the values for the Potency in assay [1] and in assay [10] were 16.3 µM (active) and 17.1 µM (active), respectively. Further, the activity was -6.39% in [9], -24% in assay [11] and -37.6% in assay [12]. Also, the Potency entry in assay [5], in assay [7] and in [8] was “inactive” in each case.
Turning to `CC(C)c1cc(C(=O)N2CC[C@@H](NC(=O)C3CC3)C2)n[nH]1`, the Potency result in assay [1], in assay [2], in [3], in assay [4], in [5] and in [6] was “inactive” throughout. Besides, the Potency entry in assay [7] and in [8] was “inactive” each time.
